PubChem BioAssay (EPA / NIEHS)
Active and inactive are the calls of the source. Rule for the calls: active = hit-call score of the fitted dose curve at least 0.9, where 1 is the maximum; inactive = score below 0.9.

read-out: Interferon-gamma inducible Protein 10 (IP10), CXCL10 (gene 3627); test: BSK_BE3C_IP10: BioMAP Diversity Plus: BE3C Assay for Interferon-gamma inducible Protein 10 (IP10) Biomarker Activity (AID 2283034); conditions: primary human bronchial epithelial cells; actives raise or lower the signal
Protocol: BSK_BE3C is a cell-based, multiplexed-readout assay that uses bronchial epithelial cell, a human lung primary cell, with measurements taken at 24 hours after chemical dosing in a 96-well plate.BSK_BE3C_IP10 is an assay component measured in the BSK_BE3C assay. It measures IP-10 antibody related to regulation of gene expression using ELISA technology.Data from the assay component BSK_BE3C_IP10 was analyzed into 1 assay endpoint. This assay endpoint, BSK_BE3C_IP10, was analyzed with bidirectional fitting relative to DMSO as the negative control and baseline of activity. Using a type of binding reporter, gain or loss-of-signal activity can be used to understand changes in the signaling as they relate to the gene CXCL10. Furthermore, this assay endpoint can be referred to as a primary readout, because this assay has produced multiple assay endpoints where this one serves a signaling function. To generalize the intended target to other relatable targets, this assay endpoint is annotated to the cytokine intended target family, where the subfamily is chemotactic factor.
The levels of cell surface (or secreted, indicated by the prefix "s") biomarker endpoints were measured by ELISA. Overt cytotoxicity to cells in confluent adherent cultures (all systems other than the BT system) was assessed by measuring total protein levels using sulforhodamine B (SRB) staining in parallel cultures at the time of biomarker measurements, indicated as SRB endpoints. For proliferation assays for adherent cell types, individual cell types are cultured at sub-confluence and relative cell numbers quantified by SRB staining at time points optimized for each system (48 h: 3C and CASM3C systems; 72 h: BT and HDF3CGF systems; 96 h: SAg system). SRB was performed by staining cells with 0.1% SRB after fixation with 10% TCA and reading wells at 560 nm.Viability and proliferation of PBMC (T cells) was quantified by Alamar Blue reduction for the SAg and BT systems. For PBMC viability (referred to as PBMC Cytotoxicity within the assay endpoint names), cells were plated (75,000/well in a 96-well plate) and then chemical samples added for 1 h before addition of activators, SEB and TSST-1 (20 ng/mL final concentration each). Cells were incubated for 90 h. Then, Alamar Blue (20 uL/well) (Invitrogen, Cat DAL1100) was added for 6 h, and the plates were read with a fluorescence microplate reader at 546/580 nm (excitation/emission). For PBMC proliferation, cells were plated and activated as above but incubated for only 16 h prior to addition of Alamar Blue. Plates were read after 6 h.

Question: How did the outcome turn out when `CCCC(=O)OCCC(C)C` was run?
Answer: inactive

Question: Which outcome does the source give for `CCCCCc1ccc(N)cc1` here?
Answer: inactive

Question: With `Oc1ccccc1` as the compound, how does the outcome read?
Answer: inactive

Question: `CC(O)CC(C)(C)O` (stereo not given) was tested. Which outcome did it give?
Answer: inactive

Question: With `Cc1cccc2ccccc12` as the compound, how does the outcome read?
Answer: inactive

Question: For `O=C(O)c1ccccc1-n1cc(C(=O)O)c(=O)c2cc(Nc3c(F)cc(F)cc3Cl)c(Cl)cc21`, which outcome is on record?
Answer: inactive

Question: With `O=c1ccc2ccccc2o1` as the compound, how does the outcome read?
Answer: inactive

Question: For `O=c1c(-c2ccc(O)cc2)coc2cc(O)cc(O)c12`, which outcome is on record?
Answer: inactive

Question: Which outcome does the source give for `CC1=CC(=O)/C(=C(/C)O)C(=O)O1` here?
Answer: inactive

Question: For `CCN(CC)C(=O)c1cc(S(=O)(=O)Cc2ccccc2)c(N2CCC(c3ccccc3)CC2)cc1N(CC)CCN(C)C`, which AC50 is on record?
Answer: 10.9 µM (active)

Question: With `Oc1ccc2ccccc2c1` as the compound, how does the AC50 read?
Answer: 32.5 µM (active)

Question: `O=C(O)Cn1c(=O)n(Cc2ccc(Br)cc2F)c(=O)c2ccc(Cl)cc21` was tested. Which outcome did it give?
Answer: inactive

Question: For `COc1cccc([C@H](O)C2CCN(CCc3ccc(F)cc3)CC2)c1OC`, which outcome is on record?
Answer: inactive

Question: How did the outcome turn out when `O=C(O)c1ccccc1C(=O)OCc1ccccc1` was run?
Answer: inactive

Question: With `CC(=O)N1CCN(c2ccc(OC[C@H]3CO[C@](Cn4ccnc4)(c4ccc(Cl)cc4Cl)O3)cc2)CC1` as the compound, how does the AC50 read?
Answer: 29.4 µM (active)

Question: How did the AC50 turn out when `CCCCCCCCCCCC[N+](C)(C)C` was run?
Answer: 21.8 µM (active)

Question: How did the AC50 turn out when `Clc1ccccc1C(c1ccccc1)(c1ccccc1)n1ccnc1` was run?
Answer: 10.7 µM (active)

Question: With `CCCCCCCCN(C)CCCCCCCC` as the compound, how does the outcome read?
Answer: inactive

Question: How did the outcome turn out when `Cc1ccc2oc(CN(Cc3ccccc3)C(=O)Nc3c(F)cc(F)cc3F)c(-c3ccc(Cl)cc3)c2c1` was run?
Answer: inactive

Question: How did the outcome turn out when `Cc1ncc(CO)c(CO)c1O` was run?
Answer: inactive

Question: How did the outcome turn out when `CCO[Si](CCCNC(N)=O)(OCC)OCC` was run?
Answer: inactive

Question: For `CCCCOC(=O)CC(CC(=O)OCCCC)(OC(C)=O)C(=O)OCCCC`, which outcome is on record?
Answer: inactive

Question: Which outcome does the source give for `Cc1c2ccccc2c(C)c2c1ccc1ccccc12` here?
Answer: inactive

Question: With `Clc1cc(Cl)c2c(c1)N=C1CCCCCN1C2` as the compound, how does the outcome read?
Answer: inactive

Question: For `O=C1O[C@H]([C@@H](O)CO)C(O)=C1O`, which outcome is on record?
Answer: inactive

Question: Which AC50 does the source give for `CCN(Cc1cccnc1)C(=O)c1cccc(Cl)c1[C@]1(C)C(=O)N(Cc2ccc(OC)cc2OC)c2ccc(Cl)cc21` here?
Answer: 12.1 µM (active)

Question: How did the outcome turn out when `COCC(C)OCC(C)OCC(C)O` (stereo not given) was run?
Answer: inactive

Question: `COc1ccc2cc(S(=O)(=O)N[C@H](CC(=O)N[C@H](Cc3ccc(CN4[C@H](C)CCC[C@@H]4C)cc3)C(=O)N(C)C(C)C)c3ccc4c(c3)OCO4)ccc2c1` was tested. Which AC50 did it give?
Answer: 31.1 µM (active)

Question: `OC12N=C(c3ccccc3)SC1Cc1cc(Cl)ccc12` (stereo not given) was tested. Which outcome did it give?
Answer: inactive

Question: `Cc1occc1C(=O)Nc1ccc(C(=O)N2CCC(F)(F)/C(=C\C(=O)N3CCC(N4CCCCC4)CC3)c3ccccc32)cc1` was tested. Which outcome did it give?
Answer: inactive

Question: `CO[C@H]1/C=C/O[C@@]2(C)Oc3c(C)c(O)c4c(O)c(c(/C=N/N5CCN(C)CC5)c(O)c4c3C2=O)NC(=O)/C(C)=C\C=C\[C@H](C)[C@H](O)[C@@H](C)[C@@H](O)[C@@H](C)[C@H](OC(C)=O)[C@@H]1C` was tested. Which outcome did it give?
Answer: inactive

Question: Which AC50 does the source give for `NC(=O)c1nc(-c2cccc(-c3cc(F)ccc3OCC(F)(F)C(F)(F)F)c2)n[nH]1` here?
Answer: 35.9 µM (active)

Question: `CN(C)c1ccc(C(=C2C=CC(=[N+](C)C)C=C2)c2ccc(N(C)C)cc2)cc1` was tested. Which AC50 did it give?
Answer: 5.52 µM (active)

Question: For `CCCCCCCC[Si](OCC)(OCC)OCC`, which AC50 is on record?
Answer: 26.3 µM (active)

Question: With `C[C@]12CC[C@@H]3c4ccc(O)cc4CC[C@H]3[C@@H]1CC[C@H]2O` as the compound, how does the outcome read?
Answer: inactive

Question: For `CC(C)(c1cc(Br)c(O)c(Br)c1)c1cc(Br)c(O)c(Br)c1`, which AC50 is on record?
Answer: 6.45 µM (active)

Question: Which outcome does the source give for `O=C1c2ccccc2C(=O)N1CCc1noc(-c2ccc(CN3CCCCCC3)s2)n1` here?
Answer: inactive

Question: For `CCCCCCCCCC(=O)O`, which outcome is on record?
Answer: inactive

Question: For `COc1cc(C(=O)NC2CCN(C)CC2)ccc1Nc1ncc2c(n1)N(C1CCCC1)CC(F)(F)C(=O)N2C`, which AC50 is on record?
Answer: 35.5 µM (active)

Question: For `CCCCCCCCCCCCO`, which AC50 is on record?
Answer: 30.8 µM (active)
